Sampled rows, rich in hits. Any-hit rate of the full collection: about 2.9%.
PLCb3 inh – PLC-beta3 (human) inhibition, primary screen | 0.18% of 370,000 active | Purified PLC-beta3, fluorogenic substrate, fluorescence | inhibition, % at 12.2 µM; in the data active means inhibition above about 11%;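 further: 0% = median of compound wells on plate and 100% = full blocker control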
PLC-gamma1 inh – PLC-gamma1 (human) inhibition, primary screen; purified PLC-gamma1, fluorogenic substrate, fluorescence; 0.84% of 370,000 active; inhibition, % at 12.2 µM; P19174
ADAM17 inh – ADAM17 inhibition, QFRET primary screen | inhibition, % at 6.95 µM | 0.83% of 370,000 active | recombinant ADAM17, EDANS/DABCYL FRET peptide cleavage | P78536;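 active means inhibition above the mean of compounds lying between control limits plus 3 SD, set per campaign, cut at about 8.5% in these data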;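 further: 0% = DMSO-only wells as the low control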
Target sequence (P78536 215-824 limits assumed): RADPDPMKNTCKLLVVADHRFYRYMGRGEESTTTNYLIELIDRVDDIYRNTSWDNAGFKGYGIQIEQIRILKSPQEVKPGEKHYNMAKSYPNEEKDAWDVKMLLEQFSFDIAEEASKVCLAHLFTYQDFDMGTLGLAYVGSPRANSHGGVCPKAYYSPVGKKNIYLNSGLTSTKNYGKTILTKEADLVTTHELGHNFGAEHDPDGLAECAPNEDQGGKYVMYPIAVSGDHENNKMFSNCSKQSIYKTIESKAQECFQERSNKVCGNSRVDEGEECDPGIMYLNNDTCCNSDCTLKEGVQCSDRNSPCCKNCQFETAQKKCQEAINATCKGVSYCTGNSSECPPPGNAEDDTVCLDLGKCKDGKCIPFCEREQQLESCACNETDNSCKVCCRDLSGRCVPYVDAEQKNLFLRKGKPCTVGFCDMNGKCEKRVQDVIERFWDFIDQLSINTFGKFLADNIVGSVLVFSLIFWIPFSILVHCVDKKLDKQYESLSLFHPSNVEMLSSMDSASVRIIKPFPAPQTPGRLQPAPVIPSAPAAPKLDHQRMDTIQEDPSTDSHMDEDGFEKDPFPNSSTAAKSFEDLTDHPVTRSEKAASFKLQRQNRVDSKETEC
ADAM10 inh – ADAM10 inhibition, QFRET primary screen; O14672; recombinant ADAM10, EDANS/DABCYL FRET peptide cleavage, 3 h; inhibition, % at 7 µM; 0.62% of 370,000 active; AID 720582;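 active means inhibition above a per-campaign cutoff equal to the mean of compounds falling between control-based bounds plus 3 SD, cut at about 20% in these data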;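 further: 0% = DMSO wells while the 100% control is not disclosed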
proKLK7 act – activates the human kallikrein-7 zymogen. AID 652039. P49862. purified proKLK7, EDANS-DABCYL substrate fluorescence; 100% is mature enzyme control, 0% vehicle. 0.9% of 370,000 active. activation, % at 7 µM;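 active means activation above the mean of all tested compounds plus 3 SD, computed per campaign excluding outliers beyond control limits, cut at about 13% in these data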
PLCg1 ctr – counter-screen for PLC-beta3 inhibitors: inhibitors of human PLC-gamma1 | inhibition, % at 12.3 µM | AID 743258 | 3.1% of 3,300 active | shares compounds with PLC-gamma1 inh | purified PLC-gamma1, fluorogenic substrate, fluorescence
PLCb3 confirm – human PLC-beta3 inhibition, confirmation; shares compounds with PLC-gamma1 inh; purified PLC-beta3, fluorogenic substrate fluorescence; inhibition, % at 12.3 µM; 1% of 3,300 active; AID 743261; in the data active means inhibition above about 11%
* marks the source's active call; other numbers are inactive results; i = inactive; . = not tested or not shown. Unless noted, no stated cut-off is given here; in the data, active means inhibition above about 9.5%; inactive means the rest.

SMILES | PLCb3 inh | PLC-gamma1 inh | ADAM17 inh | ADAM10 inh | proKLK7 act | PLCg1 ctr | PLCb3 confirm
COC(=O)c1ccc(NC(=O)CN2CCN(c3ccccn3)CC2)cc1 | -86.6 | 9.9* | -6.8 | -1.6 | 0.7 | -3.8 | -3.5
C=CCn1c(SCC(=O)Nc2ccccc2-c2ccccc2)nnc1-c1ccccc1 | 9.8 | 13.2* | 3.9 | 8.6 | 0.6 | -0.9 | 1.6
Cc1ccc(C)c(CNS(=O)(=O)c2ccc3c(c2)C(C)(C)C(=O)N3C)c1 | -7.2 | 0.5 | 2.0 | -2.2 | -0.1 | . | .
Cc1sc2ncnc(N3CCC(C(=O)N(C)CC(=O)Nc4cccc(F)c4)CC3)c2c1C | 1.1 | 2.2 | -1.3 | -2.1 | -0.3 | . | .
Cc1cc(C(=O)N/N=C/C=C/c2cccc([N+](=O)[O-])c2)n[nH]1 | 10.0 | 10.9* | 4.9 | 10.6 | -0.4 | 3.0 | 3.6
CC(O)(c1cccnc1)c1nc(-c2ccoc2)cs1 (stereo not drawn) | -7.1 | 1.1 | -2.5 | 0.4 | -0.2 | . | .
CC(=O)Nc1ccc(N2CC(C)(C)C2=O)cc1 | 5.4 | 13.0* | 7.4 | 3.2 | -0.5 | -3.1 | 0.8
Cc1ccc(-c2cc(C(=O)O)c3cc(Br)ccc3n2)o1 | -51.6 | -40.1 | -12.0 | -31.8 | 7.4 | . | .
CCCCCCCCN1C(=O)[C@@H](CC(=O)NCCCOC)C[C@@]2(C(=O)OC)C1=C[C@H](C(C)C)O[C@@H]2C1CC1 | 3.2 | 4.7 | 3.1 | 5.9 | 0.3 | . | .
Cc1ccc(/C=N/n2c(C3CCCCC3)n[nH]c2=S)s1 | -2.9 | 0.0 | -2.4 | 1.1 | -0.5 | . | .
CC(N)(C(=O)O)c1cccc(OCc2cccc(Cl)c2)c1 (stereo not drawn) | 4.4 | 10.7* | 0.4 | 12.9 | -0.4 | -3.2 | -4.8
COc1ccc(CC(=O)NCC2CCCN(Cc3cc(OC)cc(OC)c3)C2)cc1 (stereo not drawn) | 0.9 | 13.0* | 7.8 | 7.3 | -0.6 | -5.0 | -3.5
O=C(Nc1cccc(Cl)c1)Nc1sccc1-c1nc2ccccc2s1 | i | i | -18.2 | -47.0 | -239.2 | . | .
COc1ccc(CNCC(O)COc2ccc(C(C)(C)c3ccccc3)cc2)cc1 (stereo not drawn) | -0.8 | 10.9* | 3.5 | 13.9 | 0.0 | -2.4 | -2.8
CCOc1ccccc1NC(=O)COn1nnc2ccccc21 | 4.1 | 11.4* | 5.4 | 8.0 | -0.5 | -4.3 | -6.8
Cc1ccc2c(c1)c(N=Nc1cccc(C(=O)O)c1)c(O)n2C | 0.9 | 13.2* | 2.1 | 2.0 | -0.6 | -8.2 | -7.9
COc1ccc(CNC(=O)CCC(=O)Nc2nnc(CC(C)C)s2)cc1 | -2.6 | 12.0* | 0.8 | 5.4 | -0.5 | -5.7 | -3.8
CCCCCCCCN1C(=O)[C@@H](CC(=O)N2CCN(C(=O)OCC)CC2)C[C@@]2(C(=O)OC)C1=C[C@H](COCc1ccccc1)O[C@@H]2C | -0.7 | -0.8 | 1.6 | 4.9 | 0.6 | . | .
O=C(c1ccc(CS(=O)Cc2ccc(Cl)cc2)o1)N1CCN(c2ccc(F)cc2)CC1 (stereo not drawn) | -4.5 | 9.5* | 7.6 | 6.2 | -0.3 | -2.2 | -1.8
CC(OC(=O)[C@@H](NC(=O)OCc1ccccc1)C(C)C)C(=O)Nc1ccc(N2CCOCC2)cc1 (stereo partly drawn) | -8.8 | -1.7 | -1.2 | -3.3 | 0.1 | . | .
COC(=O)CCC(C)C1CCC2C3CCC4CC(O)CCC4(C)C3=CC(=O)C12C (stereo not drawn) | 11.1* | 2.3 | 4.7 | -3.0 | 0.5 | -3.8 | -2.9
O=C(CSc1nnc(-c2ccccc2)n1-c1ccc(Cl)cc1)c1ccc(Cl)cc1 | 2.1 | 1.4 | 3.7 | 3.9 | 0.3 | . | .
C#CCn1c(S(=O)(=O)Cc2ccccc2Cl)nc(-c2ccccc2)c1-c1ccccc1 | 3.2 | 2.8 | -3.6 | 5.2 | 0.6 | . | .
CCOC(=O)N1CCN(C(=O)C[C@@H]2C[C@@]3(C(=O)OCC)CCC=C3N(Cc3ccc4c(c3)OCO4)C2=O)CC1 | -1.1 | 9.7* | 1.2 | 2.4 | -0.2 | -6.7 | -2.6

Screening results from PubChem BioAssay.
